A number with no mark means an inactive call. Inconclusive results are not listed. The source made the active and inactive calls. Unless noted, the call rests on the fitted dose curve; in most records, active means well fitted curve in the direction sought with a large enough effect; inconclusive means small, poorly fitted or top-dose-only effect, or another doubt; inactive means no such curve, though single readings can be large; an effect the other way counts as inactive or inconclusive.
tested on: not listed separately; experiment: Cell Viability - LYMP2-026 (AID 989); conditions: LYMP2-026 lymphoblastoid cell viability, qHTS; series mostly up to 92.2 µM; activity change, negative = cytotoxic: at the top concentration; further: nearly all actives have a fitted effect of over 50% in size; further: potency means the concentration at half of the fitted maximal effect; on activity change, negative = cytotoxic: on the % scale 0 is the no-effect control and ±100 the full control effect
In short: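 Human lymphoblastoid cells (2500/well) in complete medium were preincubated 5 hr at 37 C, then exposed to compounds for 24 hr at 37 C. Cellular ATP was read by CellTiter-Glo luminescence; AC50 from Hill-equation fits of concentration-response data.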

Row | Structure (SMILES) | activity change, negative = cytotoxic [%] | Potency
1 | CCc1cc(C(N)=S)ccn1 | -2.22 | –
2 | Cc1ccnc2c1NC(=O)c1cccnc1N2C1CC1 | -20.6 | –
3 | CC1=NN(c2ccccc2)C(=O)C1 | -10.1 | –
4 | Cc1nnc(NS(=O)(=O)c2ccc(N)cc2)s1 | 1.18 | –
5 | NNC(=O)c1ccncc1 | -2.4 | –
6 | NC(N)=NC(N)=NCCc1ccccc1 | -9.64 | –
7 | CN(C)c1ccc(C(=C2C=CC(=[N+](C)C)C=C2)c2ccc(N(C)C)cc2)cc1 | – | 2.51 µM (active)
8 | O=C(N[C@H](CO)[C@H](O)c1ccc([N+](=O)[O-])cc1)C(Cl)Cl | -2.96 | –
9 | C[C@]12C=CC(=O)C=C1CC[C@@H]1[C@@H]2C(=O)C[C@@]2(C)[C@H]1CC[C@]2(O)C(=O)CO | -2.17 | –
10 | Cc1noc(NS(=O)(=O)c2ccc(N)cc2)c1C | -8.25 | –
11 | O=C(O)c1cc(=O)[nH]c(=O)[nH]1 | 3.35 | –
12 | CC[C@H](C)C(=O)O[C@H]1C[C@@H](C)C=C2C=C[C@H](C)[C@H](CC[C@@H]3C[C@@H](O)CC(=O)O3)[C@H]21 | -14.9 | –
13 | Cc1ncc([N+](=O)[O-])n1CCO | -3.58 | –
14 | Cc1cc(NS(=O)(=O)c2ccc(N)cc2)no1 | -3.54 | –

target: Alpha-galactosidase A (Homo sapiens) (UniProt P06280); experiment: Counterscreen for Glucocerebrosidase Inhibitors: qHTS Assay for Human alpha-Galactosidase at pH 4.5 (AID 992); conditions: purified enzyme, fluorogenic substrate; series mostly up to 76.9 µM; activity change, negative = inhibition: at the top concentration; further: 0% is about no effect
Sequence (P06280 whole entry, looked up): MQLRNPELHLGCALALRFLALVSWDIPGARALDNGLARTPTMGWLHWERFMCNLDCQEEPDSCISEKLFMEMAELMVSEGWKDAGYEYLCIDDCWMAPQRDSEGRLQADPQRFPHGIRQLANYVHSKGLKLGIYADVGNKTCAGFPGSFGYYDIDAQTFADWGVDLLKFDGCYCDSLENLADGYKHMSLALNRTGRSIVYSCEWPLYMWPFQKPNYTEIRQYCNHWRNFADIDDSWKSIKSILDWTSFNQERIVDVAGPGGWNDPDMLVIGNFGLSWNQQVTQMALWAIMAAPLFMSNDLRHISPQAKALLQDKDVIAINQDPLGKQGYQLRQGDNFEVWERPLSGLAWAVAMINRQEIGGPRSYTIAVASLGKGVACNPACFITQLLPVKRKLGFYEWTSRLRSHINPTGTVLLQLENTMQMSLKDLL
In short: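 Quantitative HTS: compounds tested from 0.7 nM up to 77 uM against 2 nM enzyme with 80 uM 4-MU alpha-D-galactopyranoside. The 20 min room-temperature reaction is stopped with 1M NaOH/1M glycine, pH 10.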

Row | Structure (SMILES) | activity change, negative = inhibition [%]
15 | CC(=O)[C@H]1CC[C@H]2[C@@H]3CCC4=CC(=O)CC[C@]4(C)[C@H]3CC[C@]12C | 0.592
16 | NC(=O)c1cccc(N)c1 | -0.704
17 | Cc1ccc(S(=O)(=O)N[C@@H](Cc2ccccc2)C(=O)CCl)cc1 | -0.685
18 | CC(C)(C)NC(=O)[C@H]1CC[C@H]2[C@@H]3CC[C@H]4NC(=O)C=C[C@]4(C)[C@H]3CC[C@]12C | -1.08
19 | N[C@@H](Cc1ccc(O)c(O)c1)C(=O)O | -1.59
20 | COc1cc2ncnc(Nc3cccc(Cl)c3)c2cc1OC | -4.58

tested on: not listed separately; experiment: Cell Viability - LYMP1-002 - Assay at 24 hr (AID 993); conditions: LYMP1-002 lymphoblastoid cells viability; series mostly up to 92.2 µM; activity change, negative = cytotoxicity: at the top concentration; further: potency means the concentration at half of the fitted maximal effect; on activity change, negative = cytotoxicity: on the % scale 0 is the no-effect control and ±100 the full control effect
In short: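 Human lymphoblastoid LYMP1-002 cells, 2500/well in complete medium, were treated with compounds for 24 h at 37 C; intracellular ATP was read by CellTiter-Glo luminescence. AC50 values came from Hill-equation fits of qHTS concentration-response data.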

Row | Structure (SMILES) | activity change, negative = cytotoxicity [%] | Potency
21 | CCc1cc(C(N)=S)ccn1 | -3.45 | –
22 | Cc1ccnc2c1NC(=O)c1cccnc1N2C1CC1 | -3.63 | –
23 | CC1=NN(c2ccccc2)C(=O)C1 | -8.25 | –
24 | Cc1nnc(NS(=O)(=O)c2ccc(N)cc2)s1 | -5.44 | –
25 | NNC(=O)c1ccncc1 | 4.65 | –
26 | NC(N)=NC(N)=NCCc1ccccc1 | -17.7 | –
27 | CN(C)c1ccc(C(=C2C=CC(=[N+](C)C)C=C2)c2ccc(N(C)C)cc2)cc1 | – | 3.16 µM (active)
28 | O=C(N[C@H](CO)[C@H](O)c1ccc([N+](=O)[O-])cc1)C(Cl)Cl | -1.58 | –
29 | C[C@]12C=CC(=O)C=C1CC[C@@H]1[C@@H]2C(=O)C[C@@]2(C)[C@H]1CC[C@]2(O)C(=O)CO | -2.75 | –
30 | Cc1noc(NS(=O)(=O)c2ccc(N)cc2)c1C | -0.566 | –
31 | COc1ccc2cc3[n+](cc2c1OC)CCc1cc2c(cc1-3)OCO2 | -9.18 | –
32 | O=C(O)c1cc(=O)[nH]c(=O)[nH]1 | 0.884 | –
33 | CC[C@H](C)C(=O)O[C@H]1C[C@@H](C)C=C2C=C[C@H](C)[C@H](CC[C@@H]3C[C@@H](O)CC(=O)O3)[C@H]21 | -25.3 | –
34 | Cc1ncc([N+](=O)[O-])n1CCO | 0.487 | –
35 | Cc1cc(NS(=O)(=O)c2ccc(N)cc2)no1 | 6.85 | –

tested on: not listed separately; experiment: Cell Viability - LYMP1-002 - Assay at 40 hr (AID 994); conditions: LYMP1-002 lymphoblastoid cell viability; series mostly up to 92.2 µM; viability change, negative = cytotoxic: at the top concentration; further: nearly all actives have a fitted effect of over 60% in size; further: potency means the concentration at half of the fitted maximal effect;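 on viability change, negative = cytotoxic: 0% = DMSO only and full inhibition = 92 µM tetraoctylammonium bromide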
In short: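 Human lymphoblastoid cells, 2500/well in complete medium, were preincubated 5 hr at 37 C, then exposed to compounds for 40 hr at 37 C. Intracellular ATP was read by CellTiter-Glo luminescence after 30 min at room temperature; AC50 from Hill-equation fits.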

Row | Structure (SMILES) | viability change, negative = cytotoxic [%] | Potency
36 | CCc1cc(C(N)=S)ccn1 | -5.99 | –
37 | Cc1ccnc2c1NC(=O)c1cccnc1N2C1CC1 | -12.4 | –
38 | CC1=NN(c2ccccc2)C(=O)C1 | -12.4 | –
39 | Cc1nnc(NS(=O)(=O)c2ccc(N)cc2)s1 | -2.95 | –
40 | NNC(=O)c1ccncc1 | -3.73 | –
41 | NC(N)=NC(N)=NCCc1ccccc1 | -20.9 | –
42 | CN(C)c1ccc(C(=C2C=CC(=[N+](C)C)C=C2)c2ccc(N(C)C)cc2)cc1 | – | 3.98 µM (active)
43 | O=C(N[C@H](CO)[C@H](O)c1ccc([N+](=O)[O-])cc1)C(Cl)Cl | -8.59 | –
44 | C[C@]12C=CC(=O)C=C1CC[C@@H]1[C@@H]2C(=O)C[C@@]2(C)[C@H]1CC[C@]2(O)C(=O)CO | -3.64 | –
45 | Cc1noc(NS(=O)(=O)c2ccc(N)cc2)c1C | -1.79 | –
46 | N=C(N)c1ccc(OCCCCCOc2ccc(C(=N)N)cc2)cc1 | – | 50.1 µM (active)
47 | COc1ccc2cc3[n+](cc2c1OC)CCc1cc2c(cc1-3)OCO2 | -29.4 | –
48 | O=C(O)c1cc(=O)[nH]c(=O)[nH]1 | -5.64 | –
49 | Cc1ncc([N+](=O)[O-])n1CCO | -4.12 | –
50 | Cc1cc(NS(=O)(=O)c2ccc(N)cc2)no1 | 6.75 | –

target: alpha-glucosidase (Oryza sativa, rice) (UniProt Q653V4); experiment: Counterscreen for Glucocerebrosidase Inhibitors: qHTS Assay for Rice alpha-Glucosidase at pH 5.0 (AID 997); conditions: rice alpha-glucosidase enzyme activity; series mostly up to 76.9 µM; activity change, negative = inhibition: at the top concentration;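 further: 0% = full activity with enzyme and -100% = basal without enzyme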
In short: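 Rice alpha-glucosidase (4 nM final) with 400 uM 4-methylumbelliferyl-alpha-D-glucopyranoside in citrate buffer pH 5.0, 20 min at room temperature, stopped at pH 10; fluorescence 365/440 nm, compounds 0.7 nM–77 uM, AC50 from Hill fits.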

Row | Structure (SMILES) | activity change, negative = inhibition [%]
51 | CC(=O)[C@H]1CC[C@H]2[C@@H]3CCC4=CC(=O)CC[C@]4(C)[C@H]3CC[C@]12C | -4.32
52 | NC(=O)c1cccc(N)c1 | 1.76
53 | Cc1ccc(S(=O)(=O)N[C@@H](Cc2ccccc2)C(=O)CCl)cc1 | -0.693
54 | CC(C)(C)NC(=O)[C@H]1CC[C@H]2[C@@H]3CC[C@H]4NC(=O)C=C[C@]4(C)[C@H]3CC[C@]12C | -0.972
55 | N[C@@H](Cc1ccc(O)c(O)c1)C(=O)O | -2.5
56 | COc1cc2ncnc(Nc3cccc(Cl)c3)c2cc1OC | -2.37

tested on: not listed separately; experiment: qHTS Assay for Lipid Storage Modulators (AID 1519; calls by dose curve; further: on the % scale 0 is the no-effect control and ±100 the full control effect); conditions: Drosophila S3 cells, BODIPY lipid droplet/cell ratio, laser cytometry; at 25.7 µM (top of the series); cells loaded with oleic acid
In short: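 Cells seeded at 5,000 per well were treated with compounds over a concentration series and loaded with oleic acid (400 uM, as added). Lipid droplet fluorescence (488 nm excitation, 500-530 nm channel) was read by laser-scanning cytometry and normalized to 20 uM Triacsin C.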

Row | Structure (SMILES) | activity change, negative = inhibition [%]
57 | CCc1cc(C(N)=S)ccn1 | -2.71
58 | COc1ncnc(NS(=O)(=O)c2ccc(N)cc2)c1OC | -2.34
59 | Cc1nnc(NS(=O)(=O)c2ccc(N)cc2)s1 | 0.279
60 | NNC(=O)c1ccncc1 | -0.316
61 | CCn1cc(C(=O)O)c(=O)c2cc(F)c(N3CCNCC3)nc21 | 0.491
62 | NC(N)=NC(N)=NCCc1ccccc1 | -0.801
63 | COc1cnc(NS(=O)(=O)c2ccc(N)cc2)nc1 | -0.0044
64 | N=C(N)c1ccc(OCCCCCOc2ccc(C(=N)N)cc2)cc1 | -3.38
65 | N[C@@H](Cc1ccc(O)c(O)c1)C(=O)O | -1.67
66 | O=C(O)c1cccnc1 | -4.1
67 | COc1ccc2cc3[n+](cc2c1OC)CCc1cc2c(cc1-3)OCO2 | -1.57
68 | COc1cc(NS(=O)(=O)c2ccc(N)cc2)nc(OC)n1 | -1.42
69 | Nc1ccc(S(=O)(=O)Nc2ccccn2)cc1 | -0.611
70 | Cc1cccc(Nc2ccncc2S(=O)(=O)NC(=O)NC(C)C)c1 | -1.07
71 | CC(C)(Sc1cc(C(C)(C)C)c(O)c(C(C)(C)C)c1)Sc1cc(C(C)(C)C)c(O)c(C(C)(C)C)c1 | -2.44
72 | CCn1cc(C(=O)O)c(=O)c2cc(F)c(N3CCNCC3)cc21 | 0.231
73 | Cc1cc(NS(=O)(=O)c2ccc(N)cc2)no1 | 0.06
